Bioassay records as filed in PubChem BioAssay.
CHRM1 agonist – agonists of human M1 muscarinic receptor; activation, % at 3 µM; hit rate 0.33% among 360,000; CHO-K1 hM1, Fluo-8 calcium fluorescence, agonist mode; 0% DMSO, 100% acetylcholine EC100;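 active = activation above the run's mean compound activation plus 3 SD, cut at about 16% in these data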;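 note: peak over basal fluorescence ratio within a 140 s kinetic read after compound addition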
Target sequence (P11229 whole entry, looked up): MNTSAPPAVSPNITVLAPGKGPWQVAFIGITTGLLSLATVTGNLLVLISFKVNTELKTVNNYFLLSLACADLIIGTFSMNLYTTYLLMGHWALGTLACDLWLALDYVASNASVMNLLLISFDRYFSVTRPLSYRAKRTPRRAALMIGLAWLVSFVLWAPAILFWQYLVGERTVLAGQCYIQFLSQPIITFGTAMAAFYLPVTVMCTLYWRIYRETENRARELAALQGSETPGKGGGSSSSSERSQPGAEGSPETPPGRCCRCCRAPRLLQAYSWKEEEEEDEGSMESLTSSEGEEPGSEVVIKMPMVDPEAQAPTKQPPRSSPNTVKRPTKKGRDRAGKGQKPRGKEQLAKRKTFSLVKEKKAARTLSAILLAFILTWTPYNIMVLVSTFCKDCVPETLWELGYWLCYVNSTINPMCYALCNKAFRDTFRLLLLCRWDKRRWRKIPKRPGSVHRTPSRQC
CHO-K1 Ca ag – counter-screen for M1 agonists: effect in parental CHO-K1 cells. Fluo-8 calcium fluorescence; scaled to maximal ATP response, vehicle zero. activation, % at 3 µM. hit rate 0.48% among 360,000. AID 602248; in the data active = activation above about 15%;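 note: untransfected CHO-K1 host cells lacking M1 receptor as counterscreen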
M1 PAM – positive allosteric modulators of human M1 muscarinic receptor. hit rate 0.088% among 360,000. P11229. AID 588819. CHO-K1 hM1, Fluo-8 calcium fluorescence, ACh EC20; 0% = ACh EC20, 100% = maximal ACh. activation, % at 3 µM; in the data active = activation above about 19%, passing the limit was not always enough
CHRM1 antagonist – antagonists of human M1 muscarinic receptor; P11229; CHO-K1 hM1, Fluo-8 calcium fluorescence, ACh EC80 antagonist; inhibition, % at 3 µM; hit rate 1.3% among 360,000; AID 588852;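 active = percent inhibition above its own plate's cutoff, namely the mean of that plate's compound wells plus 3 SD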;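 note: peak over basal fluorescence ratio during 140 s after agonist addition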
CHO-K1 Ca PAM – M1 PAM counterscreen hit in parental CHO-K1 cells. ATP EC20, Fluo-8 calcium fluorescence; 0% at ATP EC20, 100% at ATP max. activation, % at 3 µM. hit rate 0.02% among 360,000;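 active = activation above the run cutoff, the mean activation of all test compounds plus 3 SD, cut at about 40% in these data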;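 note: peak over basal fluorescence ratio in a 140 s read after ATP addition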
CHO-K1 Ca antag – M1 antagonist counterscreen hit in parental CHO-K1 cells. ATP-induced calcium, Fluo-8 fluorescence. inhibition, % at 3 µM. hit rate 0.6% among 360,000;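 active = inhibition above a per-plate cutoff, the plate's mean sample inhibition plus 3 SD, cut at about 24% in these data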
Large screens that a line does not name were inactive; ! = a repeat was not active. The list is not random: actives were taken first. Their share in the collection is about 2.4%.

O=C(c1cccc2ccccc12)C1CCCN(Cc2ccon2)C1 (stereo unspecified)	none
CCCCCSc1cc(OC)c(CCNC)cc1OC	CHRM1 antagonist 36
O=C(COc1ccc(Cl)cc1)NC1CN2CCC1CC2 (stereo unspecified)	CHRM1 antagonist 45
O=C(O)C(O)(c1ccc(Cl)cc1)C1(O)CCCC1 (stereo unspecified)	none
CCn1c(O)c(C=NCCN2CCOCC2)c(=O)[nH]c1=S	none
CC(C)c1ccc(N2C(=O)NC(=O)/C(=C\c3cnc(-c4ccccc4)nc3)C2=O)cc1	M1 PAM 26
Clc1cccc(N2CCNCC2)c1	CHO-K1 Ca antag 26
CC(=O)N1N=C(c2cccnc2)OC1c1ccccc1Cl (stereo unspecified)	CHO-K1 Ca ag 16
COc1c(C)cc(C(=O)C2CCCN(Cc3cccc(C)n3)C2)cc1C (stereo unspecified)	CHRM1 antagonist 33
CCN1CCN(Cc2cc(Br)cc(OC)c2O)CC1	CHRM1 antagonist 56
CN1CCN(Cc2cc3c(cc2[N+](=O)[O-])OCO3)CC1	none
C#CC1(O)CCC2C3CCC4=CC(=O)CCC4=C3C=CC21C (stereo unspecified)	CHO-K1 Ca ag 16
O=C(c1ccc2c(c1)OCO2)C1CCCN(CC2CCCCC2)C1 (stereo unspecified)	CHRM1 antagonist 42
C[CH2][Hg][S]c1ccccc1C(=O)O	none
Cc1[nH]c2ccc(OC(F)(F)F)cc2c1CCNCc1cccc([N+](=O)[O-])c1	CHO-K1 Ca ag 35
Cc1cccc(CN2CCCC(C(=O)c3ccc4c(c3)OCO4)C2)n1 (stereo unspecified)	CHRM1 antagonist 33
COc1cc2c(cc1OC)[C@@H]1C(=O)c3ccc4c(c3O[C@@H]1CO2)C[C@H](C(C)C)O4	CHO-K1 Ca antag 29
C[N+]1(C)[C@@H]2CC[C@H]1CC(OC(=O)C(c1ccccc1)c1ccccc1)C2 (stereo partly specified)	CHRM1 antagonist 101
CC12C=CC(=O)C=C1CC(O)C1C2CCC2(C)C1CCC2(C)O (stereo unspecified)	none
c1ccc(C(OCCN2CCNCC2)c2ccccc2)cc1	CHRM1 antagonist 70
CC1=C(C)CN2CC(C#N)=C(N)C2C1 (stereo unspecified)	none
O=C(OC1CCN(CCCl)CC1)C(c1ccccc1)c1ccccc1	none
CC(=O)Nc1ccc(OC(=O)N2CCCCC2)cc1	none
O=C(Oc1ccc([N+](=O)[O-])cc1)N1CCC(N2CCCCC2)CC1	CHRM1 antagonist 85
Brc1ccc2c(c1)C(OC1CN3CCC1CC3)c1ccccc1CS2 (stereo unspecified)	CHRM1 antagonist 101
CC(C)C(O)(C(=O)OCC1=CCN2CCC(O)C12)C(C)O (stereo unspecified)	none
COc1cccc(C(=O)C2CCCN(Cc3cccc(C)n3)C2)c1 (stereo unspecified)	CHRM1 antagonist 27
C(=NN1CCCCCC1)c1c[nH]c2ccccc12	none
Cc1ccc(C)c(NP(=O)(Oc2ccccc2)Oc2ccccc2)c1	CHRM1 antagonist 36
Cc1ccc(C(C)C)c(OCC#CCN2CCCC2)c1	CHRM1 antagonist 90
COc1cccc(N2CCN(Cc3ccc(Cl)cc3)CC2)c1	none
NC(=O)c1ccsc1NC(=O)COC(=O)Cc1ccccc1	CHO-K1 Ca antag 25
CCC1(NS(=O)(=O)c2ccc(N)cc2)C(=O)N(C)C(=O)N(C)C1=O	none
COC(=O)[C@@]1(Sc2ccc(C)cc2)CC(=O)N(P(=O)(OC)OC)[C@@H]1c1ccccc1	none (no result: CHRM1 agonist, M1 PAM, CHRM1 antagonist)
CCN(CC)c1ccc(C=C2C(=O)N(C)C(=S)N(C)C2=O)o1	none
COc1cccc(C(=O)C2CCCN(Cc3ccc(F)cc3)C2)c1 (stereo unspecified)	none
COc1ccccc1NC(=O)c1cn(CCC#N)nc1-c1cccc(Cl)c1	none
CCCCCN1C(=O)c2ccccc2[C@@]2(C(=O)OCC)Cc3cc(OC)ccc3[C@@H]12	none (no result: CHRM1 agonist, M1 PAM, CHRM1 antagonist)
O=[N+]([O-])c1ccc(-[n+]2c(-c3ccccc3)cc(-c3ccccc3)cc2-c2ccccc2)cc1	CHRM1 antagonist 36
CCC(C)N1C(=O)NC(=O)C2(Cc3c(ccc4ccccc34)N(C)C2)C1=O (stereo unspecified)	CHRM1 antagonist 44
CCN(CC)c1ccc(/C=C2\C(=O)NC(=S)N(C)C2=O)o1	CHO-K1 Ca ag 19
OC(CC#CCN1CCCCCC1)(c1ccccc1)C1CCCC1 (stereo unspecified)	CHO-K1 Ca ag 17, CHRM1 antagonist 100
COc1ccc2cc(C(=O)C3CCCN(C4CCOCC4)C3)ccc2c1 (stereo unspecified)	none
C[N+](C)(C)CC#CCOC(=O)Nc1cccc(Cl)c1	CHRM1 agonist 91, CHRM1 antagonist 88
COc1ccc(N2C(=O)NC(=O)/C(=C\c3cn(C)c4ccccc34)C2=O)cc1	CHO-K1 Ca ag 32, CHO-K1 Ca antag 42
COc1cccc(C(=O)C2CCCN(Cc3ccc4nsnc4c3)C2)c1 (stereo unspecified)	CHRM1 antagonist 34
CCCc1cc(=O)oc2cc(OCC(=O)N3CCN(Cc4ccc5c(c4)OCO5)CC3)ccc12	none
CN1CCN(c2ccc([N+](=O)[O-])cc2Cl)CC1	none
COC(=O)c1ccc(N2CCN(C)CC2)c([N+](=O)[O-])c1	CHO-K1 Ca ag 19
Cc1cccc(CN2CCCC(C(=O)c3cccc(OC(C)C)c3)C2)n1 (stereo unspecified)	none
CC1CC(OC(=O)c2ccccc2)CC(C)N1C (stereo unspecified)	CHRM1 antagonist 42
CC(C)S(=O)(=O)N1Cc2ccccc2-n2nncc2C1	CHRM1 antagonist 47
COC(=O)Cn1cc(/C=C2\C(=O)NC(=O)N(c3ccc(OC)cc3)C2=O)c2ccccc21	none
ClC1C(Cl)C(Cl)C(Cl)C(Cl)C1Cl (stereo unspecified)	CHRM1 agonist 47!
COc1ccc(OCC#CCN2CCCCCC2)cc1	none
O=C1CC2OCC=C3CN4CCC56c7ccccc7N1C5C2C3CC46O (stereo unspecified)	none
CCN(CC)c1ccc(/C=C2\C(=O)NC(=S)N(c3ccc(OC)cc3OC)C2=O)o1	CHO-K1 Ca ag 23
COc1cc(CN2CC=C(c3ccc(F)cc3)CC2)cc(OC)c1	CHRM1 antagonist 31
O=C(NCC1=C(c2ccc3ccccc3c2)C[C@@H]2CC[C@H]1N2Cc1ccco1)c1nccs1	none
COC(=O)[C@@H]1N=C(c2ccc(OC)cc2)O[C@]12C(=O)N(Cc1ccc(OC)cc1)c1ccccc12	none (no result: CHRM1 agonist, M1 PAM, CHRM1 antagonist)
COC(=O)C1=C(c2ccc(F)cc2F)C[C@@H]2CC[C@H]1N2C(=O)N1CCC(O)CC1	none
